A short description of assay [1]: NCI Yeast Anticancer Drug Screen. Data for the rad50 strain (AID 155).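 Further: 0% = growth of vehicle-only cultures of the same strain.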 Conditions: S. cerevisiae rad50 strain growth inhibition; at 50.0 µM; stronger effect = higher value. Summed up:
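Vehicle-treated cultures provide the reference for the growth inhibition reported for compound-exposed, repair-deficient yeast.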

Assay [2] is described as follows: NCI Yeast Anticancer Drug Screen. Data for the mec2-1 strain (AID 157). Conditions: S. cerevisiae mec2-1 strain, at 50.0 µM, stronger effect = higher value. Summed up:
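mec2-1 yeast strain, carrying an alteration in DNA damage repair or cell cycle control, was exposed to compounds; growth inhibition was measured relative to vehicle-treated controls.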

Assay [3] can be described thus: NCI Yeast Anticancer Drug Screen. Data for the sgs1 mgt1 strain (AID 161).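 Further: 0% = growth of cultures given vehicle only.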 Conditions: S. cerevisiae sgs1 mgt1 strain, at 50.0 µM, stronger effect = higher value. A digest of the protocol: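 Percent growth inhibition was derived by comparing compound-exposed mutant yeast with vehicle-exposed cultures. The strain carries alterations in DNA damage repair.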
Assay [4] can be described thus: NCI Yeast Anticancer Drug Screen. Data for the cln2 rad14 strain (AID 165).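 Further: 0% = growth equal to vehicle treated cultures.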 Conditions: S. cerevisiae cln2 rad14 strain, at 50.0 µM, stronger effect = higher value. Summed up:
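Yeast carrying cln2 and rad14 alterations (cell cycle control and DNA damage repair) were exposed to compounds. Growth inhibition was measured against vehicle-treated controls.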

Assay [5] in a line: NCI Yeast Anticancer Drug Screen. Data for the bub3 strain (AID 167). Conditions: S. cerevisiae bub3 mutant strain, at 50.0 µM, stronger effect = higher value. A digest of the protocol:
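Mutant yeast screening strain plus compound; vehicle-treated cultures serve as the 0% inhibition reference.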

A short description of assay [6]: NCI Yeast Anticancer Drug Screen. Data for the mlh1 rad18 strain (AID 175). Conditions: S. cerevisiae mlh1 rad18 strain growth inhibition; at 50.0 µM; stronger effect = higher value. Summed up:
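Growth inhibition of the yeast strain was measured after compound exposure and expressed relative to vehicle-treated controls. The strain carries defined defects in DNA damage repair.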

Where “and” joins values, the source holds several entries; their conditions need not be identical. Identical values can stand only once. This is part of a sample that, as a whole, favours compounds with a hit. Of some 79,000 tested, about 15% had one in any assay. More than one record can exist for a structure, and the calls need not agree. Calls of active or inactive are those of the source. No stated cut-off is given here; in the data, active means growth inhibition above about 70%; inactive means the rest.

Take `CC(C)C1C=C2CCC3C(C)(C(=O)O)CCCC3(C)C2CC1` (stereo unspecified): the growth inhibition is 79.6% (active) and 46.2% (inactive) in assay [1]; 68.2% (inactive) and 58.1% (inactive) in assay [2]; 22.8% (inactive) and 48% (inactive) in assay [3]; 73.7% (active) and 65.3% (inactive) in assay [4]; 65.2% (inactive) and 44.9% (inactive) in assay [5]; 81.7% (active) and 49.9% (inactive) in assay [6].

Turning to `S=c1nc[nH]c2ccccc12`, the growth inhibition in assay [1] was -2.5% (inactive) and -12.8% (inactive); in assay [2], -4.8% (inactive) and -16.8% (inactive); in assay [3] it was -11% (inactive) and 12.9% (inactive); in assay [4] it was -98.9% (inactive) and -0.05% (inactive); in assay [5] it was -2.75% (inactive) and -2.25% (inactive); in assay [6], 5% (inactive) and 5.65% (inactive).

`CC(C)N=C(N)C(N)=NC(C)C`: the growth inhibition in assay [1] was 20.1% (inactive) and -65.4% (inactive); in assay [2] it was -18% (inactive) and 6.55% (inactive); in assay [3], -2.5% (inactive) and -13.2% (inactive); in assay [4], -67.2% (inactive) and -46.5% (inactive); in assay [5], 1.8% (inactive) and -11.1% (inactive); in assay [6], -14.6% (inactive) and -16.9% (inactive).

For the molecule `O=[N+]([O-])c1ccc2c(c1)C(=Nc1ccccc1)c1cccc([N+](=O)[O-])c1-2`, the growth inhibition was 6.55% (inactive) and -21.9% (inactive) in assay [1]; 16.2% (inactive) and -12.8% (inactive) in assay [2]; 15.6% (inactive) and -6.05% (inactive) in assay [3]; -36.9% (inactive) and -24.8% (inactive) in assay [4]; 8.8% (inactive) and 8.9% (inactive) in assay [5]; 20.3% (inactive) and -26.3% (inactive) in assay [6].

Turning to `C=Cc1c(C)c2cc3[nH]c(cc4nc(cc5nc(cc1[nH]2)C(C)=C5CCC(=O)O)C(CCC(=O)O)=C4C)c(C)c3C=C`, the growth inhibition was 6.5% (inactive) and 13% (inactive) in assay [1]; 1.5% (inactive) and -13.3% (inactive) in assay [2]; 9.05% (inactive) and 12.7% (inactive) in assay [3]; 10.2% (inactive) and 10.5% (inactive) in assay [4]; 0.65% (inactive) and -0.1% (inactive) in assay [5]; 32.6% (inactive) and 27.1% (inactive) in assay [6].

In the case of `CCCCN(CCCC)CCCN`, the growth inhibition in assay [1] is 13.2% (inactive) and 9.35% (inactive); in assay [2], -1.45% (inactive) and -6.9% (inactive); in assay [3] it was -18.9% (inactive) and -5.35% (inactive); in assay [4], -11.6% (inactive) and 9.8% (inactive); in assay [5], 6.5% (inactive) and -3.15% (inactive); in assay [6], -9% (inactive) and 11.7% (inactive).

In the case of `NC(Cc1cnc[nH]1)C(=O)O` (stereo unspecified), the growth inhibition in assay [1] was -15.4% (inactive) and 3.95% (inactive); in assay [2] it was -27.9% (inactive) and 0.2% (inactive); in assay [3] it was 2.35% (inactive) and 16.4% (inactive); in assay [4], -0.05% (inactive) and 3.55% (inactive); in assay [5] it was -4.35% (inactive) and 3.9% (inactive); in assay [6], -20.9% (inactive) and -3.1% (inactive).

As for `O=C(O)CC(NC(=O)OCc1ccccc1)C(=O)O` (stereo unspecified), the growth inhibition in assay [1] is -30.5% (inactive) and -21.3% (inactive); in assay [2], -16.4% (inactive) and 9.65% (inactive); in assay [3] it was -6.2% (inactive) and 0.8% (inactive); in assay [4], 16.5% (inactive) and -33.6% (inactive); in assay [5], 1.55% (inactive) and 4.65% (inactive); in assay [6], -8.75% (inactive) and -16.1% (inactive).

In the case of `NNc1nc2c(N)ncnc2n1C1OC(CO)C(O)C1O` (stereo unspecified), the growth inhibition in assay [1] was -7% (inactive) and 14% (inactive); in assay [2], -5.05% (inactive) and 15.8% (inactive); in assay [3], 17.4% (inactive) and 4.95% (inactive); in assay [4] it was -21.1% (inactive) and 15.2% (inactive); in assay [5], 14.8% (inactive) and 13.1% (inactive); in assay [6] it was -5.95% (inactive) and 10.6% (inactive).

As to `CC(=O)OCCN(CCOC(C)=O)C(C)=O`, the growth inhibition in assay [1] was 22.6% (inactive) and -2.1% (inactive); in assay [2], 5.7% (inactive) and 8.4% (inactive); in assay [3], 19.1% (inactive) and 0.4% (inactive); in assay [4], 7.3% (inactive) and -18.9% (inactive); in assay [5], -1.45% (inactive) and -10.7% (inactive); in assay [6], 17.9% (inactive) and -3.75% (inactive).

With `O=C(O)CCC(C(=O)O)N1C(=O)c2ccccc2C1=O` (stereo unspecified), the growth inhibition in assay [1] is 9.3% (inactive) and -0.9% (inactive); in assay [2] it was -0.3% (inactive) and -41.5% (inactive); in assay [3], 0.3% (inactive) and -24.4% (inactive); in assay [4] it was -30.1% (inactive) and -10.7% (inactive); in assay [5], 3.75% (inactive) and -48.2% (inactive); in assay [6], 8.6% (inactive) and -0.75% (inactive).

Consider `O=C1NC(=O)C(CO)(c2ccccc2)N1` (stereo unspecified), for which the growth inhibition is 14.2% (inactive) and 7.65% (inactive) in assay [1]; 2% (inactive) and -11.6% (inactive) in assay [2]; 6% (inactive) and -1.85% (inactive) in assay [3]; -18.6% (inactive) and 46.5% (inactive) in assay [4]; 0.95% (inactive) and 10.4% (inactive) in assay [5]; 7.2% (inactive) and 21.4% (inactive) in assay [6].

On to `COC(=O)C(Cc1ccccc1)NC(=O)C(CNC(=O)OCc1ccccc1)C(=O)OCc1ccccc1` (stereo unspecified), for which the growth inhibition is 16.2% (inactive) and -13.2% (inactive) in assay [1]; -5.6% (inactive) and -6.65% (inactive) in assay [2]; -1.9% (inactive) and -8.85% (inactive) in assay [3]; 0.65% (inactive) and -3.55% (inactive) in assay [4]; -3.5% (inactive) and -20.5% (inactive) in assay [5]; -11.1% (inactive) and -10.2% (inactive) in assay [6].

`CC1=C/C(=C(\c2cc(C)c(O)c(C(=O)O)c2)c2c(Cl)ccc(S(=O)(=O)O)c2Cl)C=C(C(=O)O)C1=O`: the growth inhibition was 25.6% (inactive) and -15.2% (inactive) in assay [1]; 0.1% (inactive) and -0.75% (inactive) in assay [2]; 22.8% (inactive) and -4.2% (inactive) in assay [3]; 21.1% (inactive) and -2.6% (inactive) in assay [4]; -3.05% (inactive) and -7.4% (inactive) in assay [5]; 41.5% (inactive) and -2.55% (inactive) in assay [6].

In the case of `C/C(=N\NC(N)=O)c1ccc(Cl)cc1`, the growth inhibition in assay [1] was 27.9% (inactive) and 9.05% (inactive); in assay [2], 10.8% (inactive) and -3.65% (inactive); in assay [3], 2% (inactive) and -6.25% (inactive); in assay [4] it was 9.6% (inactive) and -8.65% (inactive); in assay [5] it was -4.15% (inactive) and 6% (inactive); in assay [6], 7.3% (inactive) and 10.7% (inactive).

For the molecule `CCCCCCCC/C=C\CCCCCCCCOCC(O)CO` (stereo unspecified), the growth inhibition in assay [1] was -8.65% (inactive) and -26.1% (inactive); in assay [2], -25.6% (inactive) and -20.9% (inactive); in assay [3], -1.8% (inactive) and -4% (inactive); in assay [4], -17.9% (inactive) and 3.35% (inactive); in assay [5] it was -25.4% (inactive) and -31.6% (inactive); in assay [6], -27.6% (inactive) and -20.8% (inactive).

The values above are taken from PubChem BioAssay (NCI).
